# Reference: PubChem BioAssay (NCATS)
# Results filed as inconclusive are left out. Entries that show only a call come without a potency. Calls of active or inactive are those of the source. Unless noted, calls come from the whole dose curve; as a rule, active = well fitted curve in the direction sought with a large enough effect; inconclusive = small, poorly fitted or top-dose-only effect, or another doubt; inactive = no such curve, though single readings can be large; an effect the other way counts as inactive or inconclusive.
# Assays:
# [1] = Cytotoxicity counterscreen for NFkB agonists and antagonists (AID 624476);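 note: cells exposed to compound for 48 hours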
# [2] = qHTS Assay for Identification of Small Molecule Agonists for NFkB Signaling Pathway. (AID 624478)
# In short: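 NFkB-bla ME-180 cells (beta-lactamase reporter under NFkB response element) were plated overnight, treated with compound plus TNF alpha at 10 pM final (its EC50) for 5 hrs at 37 C, then loaded with LiveBLAzer substrate for 2 hrs.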
# [3] = qHTS Assay for Identification of Small Molecule Antagonists for NFkB Signaling Pathway. (AID 624479; calls by dose curve;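 note: pathway stimulated with TNF alpha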; note: potency is the fitted concentration of half-maximal effect)
# [4] = Cell Proliferation Assay against the TMD8 Cell Line (AID 651645); conditions: TMD8 DLBCL cell line proliferation/viability; at 46.1 µM (top of the series) unless noted;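 note: cells exposed to compound for 48 h before reading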
# In short: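 Viability by CellTiter-Glo after 48 h compound exposure of 500 log-phase TMD8 cells per well (RPMI, 5% FBS). Percent activity scaled between DMSO (100%) and 9.2 uM final bortezomib (0%).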
# [5] = Cell Proliferation Assay against the HBL1 Cell Line (AID 651646); conditions: HBL1 DLBCL cells; at 46.1 µM (top of the series) unless noted;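 note: cells exposed to compound for 48 h before reading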
# In short: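 500 log-phase HBL1 cells per well in phenol red-free RPMI with 5% FBS were treated with compounds for 48 h at 37 °C, 5% CO2. Viability was read by CellTiter-Glo luminescence, normalized to DMSO (100%) and 9.2 uM bortezomib final (0%).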
# [6] = molecular target: Tyrosine-protein kinase Yes (Homo sapiens) (UniProt P07947); assay: qHTS for small molecule inhibitors of Yes1 kinase: Primary Screen (AID 686947); note: nearly all actives have a fitted effect of over 60% in size; note: potency is the fitted concentration of half-maximal effect
# Tyrosine-protein kinase Yes (Homo sapiens), sequence (P07947 whole entry, looked up): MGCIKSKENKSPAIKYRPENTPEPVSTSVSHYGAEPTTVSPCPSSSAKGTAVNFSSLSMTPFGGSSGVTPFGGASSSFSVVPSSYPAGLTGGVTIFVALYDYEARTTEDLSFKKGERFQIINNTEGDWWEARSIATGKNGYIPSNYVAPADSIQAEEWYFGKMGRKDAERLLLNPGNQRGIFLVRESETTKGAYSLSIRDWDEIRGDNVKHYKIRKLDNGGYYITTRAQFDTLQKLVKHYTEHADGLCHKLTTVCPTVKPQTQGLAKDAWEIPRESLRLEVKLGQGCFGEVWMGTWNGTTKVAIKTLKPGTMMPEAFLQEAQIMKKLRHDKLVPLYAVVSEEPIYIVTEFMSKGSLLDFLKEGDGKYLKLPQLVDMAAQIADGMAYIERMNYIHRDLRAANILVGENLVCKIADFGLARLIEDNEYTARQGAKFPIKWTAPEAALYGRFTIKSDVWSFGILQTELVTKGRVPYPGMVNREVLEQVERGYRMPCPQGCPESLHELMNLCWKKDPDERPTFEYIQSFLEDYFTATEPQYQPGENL
# In short: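 ADP-Glo luminescence readout; final 4 nM Yes1, 0.1 mM ATP, 0.3 mg/mL poly(E4Y), Tris pH 7.5, MgCl2, DTT, Brij-35. 20 min compound preincubation, 60 min reaction at RT. Normalized to DMSO wells with and without enzyme.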
# [7] = Cell Proliferation Assay against the TMD8 Cell Line (Caspase readout at 8 hrs) (AID 651713)
# In short: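 TMD8 cells (500/well) in phenol red-free RPMI with 5% FBS were treated with compounds for 8 h at 37C, 5% CO2. Caspase-Glo 3/7 luminescence was read after 15 min at room temperature and normalised to DMSO (0%) and 9.2 uM bortezomib (100%).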
# [8] = Cell Proliferation Assay against the TMD8 Cell Line (Caspase readout at 16 hrs) (AID 651712); note: potency is the fitted concentration of half-maximal effect
# In short: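 TMD8 cells (500/well) in phenol-red-free RPMI with glutamine, 5% FBS, were exposed to compounds for 16 h at 37 °C. Caspase 3/7 activation was read by Caspase-Glo luminescence; percent activity normalised to DMSO (0%) and 9.2 uM bortezomib final (100%).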
SMILES,Potency [1],outcome [2],Potency [3],viability (% of control) [4],"viability, percent of control [5]",Potency [6],Potency [7],Potency [8]
Cc1cc(-c2nnc3n2CCCCC3)c(C)n1-c1ccc(F)cc1,inactive,inactive,inactive,6.21%,4.79%,34.5 µM (active),–,–
COc1ccc(CC2=NN3C([C@@H](CCc4ccccc4)[C@@H](C)O)=NC(C)C3C(=O)N2)cc1OC (stereo partly drawn),inactive,inactive,inactive,72.3%,73.7%,inactive,–,–
N#Cc1ccc(C(c2ccc(C#N)cc2)n2cncn2)cc1,inactive,inactive,inactive,71.5%,110%,inactive,inactive,–
COc1ccccc1-c1cccc(-c2c(O)c3cc(C#N)c(Cl)cc3[nH]c2=O)c1,inactive,inactive,–,86.6%,80.1%,–,inactive,inactive
CCCn1c(=O)c2[nH]c(C34CC5CC3C[C@@H](C5)C4)nc2n(CCC)c1=O,inactive,inactive,–,30.5%,60.2%,–,inactive,–
NC(=O)c1ccc(-c2nc(-c3ccc4c(c3)OCCO4)c(-c3ccccn3)[nH]2)cc1,inactive,inactive,–,83.2%,105%,inactive,–,inactive
COc1cc2c(cc1OC)CN(CCc1ccc(NC(=O)c3cccc4c(=O)c5cccc(OC)c5[nH]c34)cc1)CC2,inactive,inactive,inactive,56%,0.316%,inactive,inactive,–
COc1cccc2cc(-c3nc(C4CCC(C(=O)O)CC4)n4ncnc(N)c34)[nH]c12 (stereo not drawn),inactive,inactive,inactive,18.4%,58.5%,0.0688 µM (active),–,–
c1ccc(-c2nn3c(c2-c2ccnc4cc(OCCN5CCOCC5)ccc24)CCC3)nc1,inactive,inactive,–,41.4%,77.9%,–,–,–
CC(=O)NC(C)c1ccc(Oc2ccc(OC(C)C)cc2)cc1 (stereo not drawn),inactive,inactive,inactive,–,62.8%,–,–,–
CNC(=O)c1ccc(N2C(=S)N(c3ccc(C#N)c(C(F)(F)F)c3)C(=O)C2(C)C)cc1F,inactive,inactive,–,78.7%,83.2%,–,inactive,inactive
OC[C@H](Cc1ccccc1)Nc1nc(Oc2ccc3c(c2)CCC3)nc2c1ncn2Cc1ccc(-c2ccccc2)cc1,inactive,inactive,inactive,54.4%,35.2%,inactive,–,–
Cc1ccc(NC(=O)c2cccc(C(C)(C)C#N)c2)cc1Nc1ccc2ncn(C)c(=O)c2c1,inactive,inactive,–,11.7%,41.4%,–,–,26.4 µM (active)
CCOc1cc(C=C2C(=O)N(c3ccccc3)N=C2C)cc(Cl)c1OCC(=O)OC,inactive,inactive,–,81.8%,46.9%,inactive,–,inactive
OCCn1cc(-c2cnc3nnn(Cc4ccc5ncccc5c4)c3n2)cn1,inactive,inactive,inactive,75.8%,79.7%,inactive,–,–
CS(=O)(=O)c1cccc(CNc2nc(Nc3ccc4c(c3)CCC(=O)N4)ncc2C(F)(F)F)c1,inactive,inactive,inactive,–,120%,0.972 µM (active),–,–
CCc1ccc(CCOc2ccc(CC3SC(=O)NC3=O)cc2)nc1 (stereo not drawn),inactive,inactive,16.8 µM (active),79.6%,77.7%,1.73 µM (active),inactive,–
O=c1ncn2nc(Sc3ccc(F)cc3F)ccc2c1-c1c(Cl)cccc1Cl,inactive,inactive,inactive,65.5%,62.3%,inactive,–,–
CN(C)c1ccc(C2Nc3ccc4ccccc4c3C3=C2C(=O)CC(C)(C)C3)cc1Br (stereo not drawn),inactive,inactive,–,64.8%,69.1%,inactive,–,inactive
O=C(O)CCc1ccc(NCc2cccc(Oc3ccccc3)c2)cc1,inactive,inactive,inactive,107%,95.9%,inactive,–,–
Cc1ccnc(NS(=O)(=O)c2ccc(NC(=O)Nc3ccc(S(=O)(=O)Nc4nccc(C)n4)cc3)cc2)n1,inactive,inactive,16.8 µM (active),48.6%,–,–,inactive,23.5 µM (active)
CCOC(=O)N[C@@H]1CC[C@@H]2[C@@H](C1)C[C@H]1C(=O)O[C@H](C)[C@H]1[C@@H]2C=Cc1ccc(-c2cccc(F)c2)cn1,inactive,inactive,inactive,42.8%,–,inactive,inactive,–
CCOc1cc(N2CCC(O)CC2)ccc1Nc1ncc2c(n1)N(C)c1ccccc1C(=O)N2C,inactive,inactive,–,2.87%,29%,–,–,20.9 µM (active)
